Source: PubChem BioAssay (National Center for Advancing Translational Sciences (NCATS))
Luc counter = blocks Kinase-Glo luciferase, a counter-screen artifact; Q27757; Kinase-Glo luciferase, ATP luminescence, 8 min; Potency, µM (doses to about 38.3 µM), for inactives: at the highest dose activity change, negative = inhibition, most hits filed as inhibitors; actives 0.28% (n = 200,000); note: % is set by controls: 0 for no effect and ±100 for the full control effect; nearly all actives have a fitted effect of over 60% in size
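Inhibition of Kinase-Glo luciferase light generation was assessed at 10 uM ATP in pH 7.2 imidazole buffer, with luminescence measured after eight minutes at ambient temperature.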
ELG1 genotoxic = induces genotoxicity in HEK293T cells with luciferase-tagged ELG1 | actives 1.3% (n = 330,000) | HEK293T ELG1-luciferase reporter, luminescence, 16 h | Potency, µM (highest dose often 46 µM), without a hit: top-dose activity change, positive = activation, usual class: activators | AID 504466; note: % of control where 0% means no effect; nearly all actives have a fitted effect of over 60% in size
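DMSO vehicle served as control against compound-treated ELG1-luciferase HEK293T cells; exposure lasted 16 hr at 37 °C and 5% CO2, followed by ONE-Glo luminescence detection after 30 min.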
FLuc modulator = counter-screen for miR-21 project: firefly luciferase inhibitors or activators. P08659. Potency, µM (series often up to 57.5 µM), for inactives: at the top dose activity change, negative = inhibition, usual class: inhibitors. purified FLuc, Km substrates, luminescence inhibition. AID 588342. actives 6.9% (n = 360,000);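 note: plate controls were vehicle for no effect and reference inhibitor for full effect; nearly all actives have a fitted effect of over 55% in size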
Target sequence (P08659 whole entry, looked up): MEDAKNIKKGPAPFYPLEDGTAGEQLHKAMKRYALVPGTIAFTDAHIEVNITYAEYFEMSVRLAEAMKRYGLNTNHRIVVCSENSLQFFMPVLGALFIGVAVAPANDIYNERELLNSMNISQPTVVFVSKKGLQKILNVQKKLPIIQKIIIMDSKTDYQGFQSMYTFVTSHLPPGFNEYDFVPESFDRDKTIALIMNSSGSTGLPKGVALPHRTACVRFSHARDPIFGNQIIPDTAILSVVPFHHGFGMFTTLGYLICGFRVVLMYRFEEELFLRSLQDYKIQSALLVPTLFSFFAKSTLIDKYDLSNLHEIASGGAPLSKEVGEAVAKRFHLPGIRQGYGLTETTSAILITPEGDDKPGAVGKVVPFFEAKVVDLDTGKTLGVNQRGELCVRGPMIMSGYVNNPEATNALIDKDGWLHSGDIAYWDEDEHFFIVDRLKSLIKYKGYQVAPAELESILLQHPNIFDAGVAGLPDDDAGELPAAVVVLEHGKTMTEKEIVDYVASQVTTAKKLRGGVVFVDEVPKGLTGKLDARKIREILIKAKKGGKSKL
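Purified P. pyralis luciferase (10nM final) with 10uM D-luciferin and 10uM ATP (Km levels) in 50mM Tris acetate pH 7.5, 10mM Mg acetate, 0.01% Tween-20, 0.05% BSA; qHTS 6-point titration, ~60 µM downward; luminescence read.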
NPC1 prom act = NPC1 promoter activation; Huh7 NPC1 promoter luciferase reporter, 24 h; Potency, µM (highest dose often 9.22 µM), inactives show top-dose activation, most hits filed as activators; actives 2.4% (n = 320,000); AID 485313; note: % of control where 0% means no effect; nearly all actives have a fitted effect of over 60% in size
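Compounds in DMSO were transferred onto Huh7 NPC1-luciferase reporter cells pre-incubated 2 h; after 24 h at 37 °C, Amplite reagent was dispensed and luminescence recorded 10 min later.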
SMN2 splice enh = increases expression of the SMN2 splice variant | Potency, µM (series often up to 46.1 µM), without a hit: top-dose activity change, positive = activation, usual class: activators | HEK293 SMN2-luciferase splicing reporter, luminescence, 30-36 h | actives 2.8% (n = 210,000); note: % of control where 0% means no effect; nearly all actives have a fitted effect of over 55% in size
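HEK293 cells carry an SMN2 […]–luciferase reporter in which exon 7 inclusion puts luciferase in frame. Cells were plated 10-12 h before compound addition, then incubated 30-36 h at 37C. ONE-Glo luminescence was read; sodium butyrate at 4.5 mM final served as control.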
Rab9 prom act = activators of Rab9 promoter. actives 2.8% (n = 320,000). AID 485297. Huh7 Rab9 promoter-luciferase reporter, luminescence, 24 h. Potency, µM (top dose mostly 9.22 µM), for inactives: at the top dose activation, negative = inhibition, most hits filed as activators; note: % of control where 0% means no effect; nearly all actives have a fitted effect of over 60% in size
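Luciferase signal after 10 min detection reagent at ambient indicates Rab9 promoter upregulation; stably transfected Huh7 cells were treated 24 h with compound in DMSO at 37 °C, 5% CO2.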
Active calls of the source: *; ? = inconclusive; nt = no result shown; [ ] = remark or other dose. Rows were chosen to be rich in hits. Some 7.4% of all compounds tested hit in one or more screens of this group. Calls come from the whole dose curve; as a rule, active = well fitted curve in the direction sought with a large enough effect; inconclusive = small, poorly fitted or top-dose-only effect, or another doubt; inactive = no such curve, though single readings can be large; an effect the other way counts as inactive or inconclusive. Potency is the fitted concentration of half-maximal effect.

SMILES	Luc counter	ELG1 genotoxic	FLuc modulator	NPC1 prom act	SMN2 splice enh	Rab9 prom act
CCOc1ccc(-c2ccc(SCc3ccccn3)nn2)cc1	-1%	-7%	13µM*	?	16%	?
CN(C)/C=N/c1nc(-c2ccc3ccccc3c2)cs1	nt	?	4.8µM*	0.5µM*	nt	0.35µM*
COc1ccc(-c2nc(-c3ccccc3OC)no2)cc1OC	-5%	11%	15µM*	3.5µM*	?	?
COc1ccc(CN(C(=O)c2ccco2)c2ccc(Br)cc2)cc1OC	12%	-2%	1%	1%	-21%	-5%
c1ccc(-c2noc(-c3cccc4ccccc34)n2)nc1	-22%	?	0.76µM*	?	16µM*	28%
O=C(NC1CC(=O)N(c2cccc(F)c2)C1)c1ccc(S(=O)(=O)N2CCCCC2)cc1 (stereo not given)	nt	nt	-8%	nt	nt	nt
COCCNC(=O)c1ccccc1NC(=O)c1cc(OC)cc(OC)c1	-2%	-7%	-14%	-5%	-1%	1%
COC(=O)/C(=C\c1cc(OC)c(OC)c(OC)c1)c1nc2ccccc2[nH]1	0%	-6%	?	-10%	-99%	-4%
O=C(Nc1ccsc1C(=O)O)c1ccccc1	nt	12%	24µM*	6%	nt	12%
COc1ccc(CCNCc2c(C(=O)O)c(C)n(Cc3ccccc3C)c2C)c(OC)c1	nt	nt	-3%	nt	0%	nt
CC(=O)Nc1cccc(/C(C)=N/NC(=S)NC(C)C)c1	0%	4%	24µM*	16%	24%	29%
CCS(=O)(=O)c1nn2c(N)c(/C=C3/C=CC(=O)C(OC)=C3)c(=O)nc2s1	1%	1%	?	6%	-15%[1.84 µM]	-4%
Cn1c2ccccc2c2cc([N+](=O)[O-])ccc21	nt	0%	-13%	-3%	nt	0%
CC(=O)Nc1cccc(NC(=O)C(=O)Nc2ccc3c(c2)N(C(=O)C2CC2)CCC3)c1	nt	0%	9.5µM*	28%	nt	?
CC(=O)Oc1ccc(C)cc1-n1nc2ccccc2n1	?	?	21µM*	2.8µM*	?	4.5µM*
CCOC(=O)c1cc(-c2ccccc2)n(-c2cccc(C(=O)N(C)c3ccc(C)cc3)c2)c1C	nt	nt	-16%	nt	nt	nt
O=c1c2c3c(sc2n(Cc2cc(=O)n4ccccc4n2)c(=O)n1-c1ccccc1)CCC3	nt	nt	0%	nt	-2%	nt
COc1cccc2cc(-c3nc4ccc(C)cc4[nH]3)c(=O)oc12	nt	nt	0.54µM*	nt	nt	nt
CCCC(=O)N1c2nc(-c3ccco3)nn2C2(CCCCC2)[C@@H]2CCCC[C@@H]21	nt	nt	-9%	nt	nt	nt
O=C(c1cccc(F)c1)N1CCC[C@@]2(CCN(Cc3nccs3)C2)C1	-2%	nt	nt	nt	-12%	nt
O=C(CSc1nnc(-c2cccs2)o1)OC1CCCCC1	13%	2%	24µM*	-4%	-3%	4%
O=C(Nc1ccc2snnc2c1)Nc1cccc2ccccc12	1%	-1%	21µM*	-4%	-8%	4%
CCCCOc1ccc(CSCCN)cc1Cl	nt	?	12µM*	-21%	nt	-20%
O=C(/C=C/c1c(C(=O)O)[nH]c2cc(Cl)cc(Cl)c12)Nc1ccccc1	1%	nt	nt	nt	-11%	nt
COc1ccc(C(=O)/C=C/c2cn(CC(O)CN3CCOCC3)c3ccccc23)cc1 (stereo not given)	1%	-7%	15µM*	10%	-51%	1%
SMILES	Luc counter	ELG1 genotoxic	FLuc modulator	NPC1 prom act	SMN2 splice enh	Rab9 prom act
O=C(/C(=N/N=C/c1ccc(O)c(O)c1O)c1ccccc1)c1ccccc1	-5%	-3%	-7%	1%	3.2µM*	-2%
COc1ccc(/C=C/C=C2\N=C(SC)SC2=O)cc1	-27%	2%	5.4µM*	25%	nt	18%
Cc1c(C(=O)OCC(C)(C)CN(C)C)oc2ccccc12	3%	?	19µM*	4%	7%	-1%
CCOC(=O)c1sc(NC(=O)C2CCC2)cc1C	-5%	?	12µM*	?	16µM*	?
O=C(COc1ccc(F)cc1Cl)Nc1cccc(S(=O)(=O)N2CCCC2)c1	nt	0%	13µM*	-1%	nt	3%
CC(Oc1ccccc1F)C(=O)Nc1ccc(-c2nc3ccccc3s2)cc1 (stereo not given)	nt	nt	-7%	nt	nt	nt
Cc1cc(=O)n2[nH]c(-c3ccc(F)cc3)nc2n1	?	?	12µM*	19%	11%	3%
CCOC(=O)CSC1=NC(=O)/C(=C/c2ccc(OC)cc2)S1	-1%	?	13µM*	-27%	-10%[1.84 µM]	-32%
O=C(Nc1ccc(Br)cc1)N1CCc2ccccc2C1	nt	?	11µM*	2.8µM*	nt	2.8µM*
Fc1cccc2sc(Nc3nc4c(F)cccc4s3)nc12	-2%	3%	4.3µM*	?	16µM*	?
CSc1nc(O)c(/C=C2\C=Nc3ccccc32)[nH]1	6.3µM*	?	11µM*	21%	?	?
Cc1c(C(=O)NCCc2ccccc2)cccc1-n1cnc2cccnc21	nt	nt	-10%	nt	nt	nt
Cc1ccc(C(=O)Nc2ccc(-c3nc4ccccc4s3)cc2C)cc1C	nt	nt	?	nt	28%	nt
CCc1nn2c(=O)cc(COC(=O)c3cccc(NC(=O)c4ccccc4C)c3)nc2s1	nt	nt	0%	nt	nt	nt
Cc1ccc(C)c(NC(=O)c2ccccn2)c1	-12%	12%	?	12%	14%	23%
COc1ccc(-c2noc(CSc3nc(N)cc(=O)[nH]3)n2)cc1OC	nt	nt	-15%	nt	nt	nt
Cc1cc(-c2cn3ccccc3n2)c(C)n1-c1ccccc1	-12%	15%	0.76µM*	1.6µM*	5.6µM*	1.1µM*
C=C(C)[C@]12C[C@@H](C)[C@@]34OC(Cc5ccccc5)(O[C@@H]1[C@@H]3C=C(COC(=O)Cc1cc(OC)c(O)cc1I)C[C@]1(O)C(=O)C(C)=C[C@@H]41)O2	1%[39.9 µM]	nt	nt	nt	nt	nt
Cc1ccccc1Nc1nnc(SCC(=O)N(C)C2CCS(=O)(=O)C2)s1 (stereo not given)	2%	-1%	-11%	-2%	5%	0%
Cc1cccc(C(=O)Nc2ccc3c(c2)nc(C)n3C)c1	nt	?	3µM*	0.4µM*	nt	0.32µM*
CCOC(=O)c1ccc(NC(=O)CCn2nnc3ccccc32)cc1	2%	6%	0%	-1%	10%	3%
Cc1ccc(C(=O)Nc2nnc(SCC(=O)N3CCCc4ccccc43)s2)cc1	-3%	?	0.15µM*	?	?	0.32µM*
C[C@H]([C@H](C)N1CC(=O)NC(=O)C1)N1CC(=O)NC(=O)C1	nt	nt	nt	nt	-10%	nt
CCc1ccc(C(=O)Nc2ccc3c(c2)n(C)c(=O)n3C)cc1	nt	18µM*	15µM*	-4%	nt	?
